This is a sample that favours compounds with a hit; in the whole collection about 19% have one here.
DT40 TDP1 CPT – growth inhibition of DT40 Tdp1-/-;hTDP1 cells with camptothecin (screen for TDP1 inhibitors) | chicken DT40 Tdp1-/-;hTDP1 cells + 20 nM CPT, ATP luminescence, 48 h | hit rate 12% among 420,000 | Potency, µM (titrated, usually from 46.2 µM), most hits filed as inhibitors; further: nearly all actives have a fitted effect of over 55% in size
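Chicken DT40 Tdp1-/- cells complemented with human TDP1, 400 cells/well, exposed to compounds plus 20 nM camptothecin for at least 48 h at 37 C; viability read as ATP content by CellTiter-Glo luminescence.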
IL1B secr inh – blocks inflammasome-driven IL-1 beta release; THP-1 LPS/ATP IL-1B secretion, AlphaLISA, 16 h; hits give low values; activity change, % at 57.5 µM; hit rate 4.7% among 360,000; AID 743279; in the data active means activity change below about -50%; inconclusive means mostly about -30% to -49%
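THP-1 cells pretreated 1 hr with compounds (up to 57.5 uM final), then stimulated with LPS (250 ng/mL final) plus ATP (1.25 mM final); secreted IL-1B measured by AlphaLISA after 16 hr, decreased signal indicating inhibition.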
HT1080 IDH1KD tx – kills HT-1080 cells with IDH1 knockdown; AID 686971; hit rate 2% among 360,000; Potency, µM (highest dose often 46.1 µM), usual class: cytotoxic; HT-1080 IDH1 knockdown viability, ATP luminescence, 48 h
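Assay cells: HT-1080 with IDH1 knockdown, 750 per well, RPMI/5% FBS. Exposure: 48 h at 37 °C following 2 h pre-incubation. Read: CellTiter-Glo luminescence; fitted concentration-response, curve class assigned.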
ELG1 repair inh – inhibitors of ELG1-dependent DNA repair in HEK293T cells | HEK293T ELG1-luciferase reporter, luminescence, 16 h; DNA damage induced by 5-fluorouridine | Potency, µM (titrated, usually from 46.1 µM), hits mostly inhibitors | hit rate 2.3% among 330,000 | AID 504467; further: nearly all actives have a fitted effect of over 55% in size
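HEK293T cells expressing luciferase-tagged ELG1 (2,000/well) received 5-Fluorouridine plus compound or DMSO for 16 hr at 37 °C. Luciferase was read by ONE-Glo luminescence after 30 min at room temperature.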
HT1080NT lethal – kills 2HG-producing HT-1080-NT fibrosarcoma cells | HT-1080-NT fibrosarcoma viability, CellTiter-Glo ATP luminescence, 48 h | Potency, µM (top dose mostly 46.1 µM), usual class: cytotoxic | hit rate 1.6% among 360,000 | AID 686970;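 further: NT is the 2HG producing partner of a matched IDH1 knockdown line; nearly all actives have a fitted effect of over 55% in size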
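Viability of the 2HG-overproducing fibrosarcoma line after 48 hours of compound exposure at 37 degrees C was determined by luminescence with CellTiter-Glo, and concentration-effect curves were then fitted and categorized.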
TDP1 cell noCPT – qHTS for Inhibitors of human tyrosyl-DNA phosphodiesterase 1 (TDP1): qHTS in cells in absence of CPT. DT40 Tdp1-/- hTDP1 cells, no CPT, ATP luminescence, 48 h. Potency, µM (top dose mostly 46.2 µM), usual class: inhibitors. hit rate 15% among 420,000; further: nearly all actives have a fitted effect of over 55% in size
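Chicken DT40 Tdp1-/- cells complemented with human TDP1, screened without camptothecin (DMSO vehicle only), 400 cells/well. Compounds pin-transferred, cells incubated at 37 °C for at least 48 hr. Growth read as ATP-dependent luminescence (CellTiter-Glo, 30 min at RT).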
A number is an active result; . = inactive; ? = inconclusive; / = not tested or not shown; [ ] = another dose, or the depositor's remark. Unless noted, the call rests on the fitted dose curve; in most records, active means well fitted curve in the direction sought with a large enough effect; inconclusive means small, poorly fitted or top-dose-only effect, or another doubt; inactive means no such curve, though single readings can be large; an effect the other way counts as inactive or inconclusive.

SMILES | DT40 TDP1 CPT | IL1B secr inh | HT1080 IDH1KD tx | ELG1 repair inh | HT1080NT lethal | TDP1 cell noCPT
O=C(NNC(=O)c1ccncc1)Nc1ccc(N=Nc2ccccc2)cc1 | . | . | . | / | . | ?
O=C(NC1CCCCCC1)c1ccc(CS(=O)Cc2ccccc2Cl)o1 (stereo not drawn) | ? | -54.2 | . | . | . | ?
COc1ccc(N2C(=O)C(C)(C)C2c2c(O)ccc3ccccc23)cc1 (stereo not drawn) | 21µM | . | . | . | . | 16µM
Cc1ccc(-c2csc3ncnc(SCC(=O)O)c23)cc1 | . | . | . | . | . | .
Cc1nn2c(=O)cc(COC(=O)COc3ccc(F)cc3)nc2s1 | . | / | / | / | / | .
O=C(CCN1C(=O)c2ccccc2C1=O)Oc1ccc2ccccc2c1 | . | . | . | ? | . | .
c1ccc(CCNc2ncnc3ccccc23)cc1 | 0.52µM | . | 2.1µM | ? | ? | 0.65µM
Cc1c(Cc2ccccc2)c(=O)oc2c(CN(C)C)c(O)c(Cl)cc12 | ? | . | . | . | . | 16µM
Cc1cc(S(=O)(=O)NCc2nc(N3CCCC3)c3cc(Cl)ccc3n2)c(C)s1 | .[9.04 µM] | / | / | / | / | .
COc1ccc(-c2oc3ccc(N4CCOCC4)cc3c2C#CCO)cc1 | ? | . | ? | / | ? | ?
O=C(N/N=C/C=C/c1ccccc1)c1ccc(Br)cc1 | . | . | . | . | . | .
NNC(=O)c1cc2cc3ccccc3nc2s1 | 5.2µM | . | ? | . | ? | ?
CCN(CC(=O)NCc1cccs1)C(=O)c1cccc(S(=O)(=O)N(CC)c2ccccc2)c1 | ? | . | . | / | . | 23µM
COc1ccc(NC(=O)c2nn(C)cc2[N+](=O)[O-])cc1 | . | . | . | ? | . | .
O=C(c1ccccn1)N1CCCC(N2CCN(c3ccc(F)cc3)CC2)C1 (stereo not drawn) | . | . | . | . | ? | .
Cc1cc(NC(=O)C2CCN(S(=O)(=O)c3ccc(Br)s3)CC2)ccc1Br | ? | / | / | / | / | 16µM
COc1cccc(-c2c(-c3cc(OC)cc(OC)c3)n(C)c3ccc(-c4cnc(OC)nc4)cc23)c1 | ? | . | . | ? | . | 15µM
COc1ccc(C(=O)Cn2cnc3ccccc3c2=O)cc1OC | . | . | . | . | . | ?
COC(=O)c1cc2oc3ccccc3c2n1Cc1nc(-c2cccc(C)c2)oc1C | . | / | / | / | / | .
CCN(CC)c1cc2c(cc1F)c(=O)c(S(=O)(=O)c1ccc(OC)cc1)cn2CC | 16µM | / | / | / | / | 15µM
Clc1ccc(CN2CCC(CNc3ncnc4onc(-c5ccc(Cl)cc5)c34)CC2)cc1 | ? | / | / | / | / | 23µM
COc1ccc(CN(C)C(=O)CNC(=O)Cc2cccc3ccccc23)c(OC)c1OC | ? | . | . | . | . | .
Cc1cccc(OCC(=O)NCC(=O)N/N=C/c2ccc(O)cc2O)c1 | 16µM | . | 18µM | ? | . | 5.8µM
COc1ccc(CCNC(=O)c2ccc(OCc3c(C)noc3C)cc2)cc1OC | ? | . | . | ? | . | ?
Clc1ccccc1C(c1ccccc1)(c1ccccc1)n1ccnc1 | 8.05µM | . | ? | . | ? | 10.1µM
SMILES | DT40 TDP1 CPT | IL1B secr inh | HT1080 IDH1KD tx | ELG1 repair inh | HT1080NT lethal | TDP1 cell noCPT
O=C(C(=O)N1CCN(C(=O)OCc2ccccc2)CC1)c1cccs1 | . | . | . | / | . | ?
CCOc1ccc(/C=N/NC(=O)c2ccc(CSc3nc4ccccc4[nH]3)cc2)cc1 | 23.1µM | . | ? | . | ? | 23.1µM
Cc1csc(Sc2ccc(C(=O)OCC(=O)Nc3ccc(OC(F)(F)F)cc3)cc2[N+](=O)[O-])n1 | . | . | . | . | . | ?
CC(=O)Nc1ccc(-c2ccnc3c2CC(C(=O)NCc2cccc(Cl)c2)O3)cc1 (stereo not drawn) | 3.7µM | . | 1.6µM | / | ? | 2.3µM
Cc1cccc(-c2nnc(NC(=O)c3ccc(Cl)cc3)o2)c1 | 12µM | . | ? | . | ? | 10µM
CCc1ccc2c(c1)c1nnc(NN)nc1n2CC | ? | . | . | 16µM | . | 18µM
CC1Cc2ccccc2N1C(=O)CSc1nnc(-c2ccccc2Cl)o1 (stereo not drawn) | 26µM | / | / | / | / | ?
O=C(Nc1cccc(S(=O)(=O)NCc2ccco2)c1)c1cc(-c2ccccc2)nc2ccccc12 | ? | -88 | ? | 21µM | . | 23µM
Cc1nc(-c2ccc(F)cc2)c(CC(=O)N2CCN(S(=O)(=O)c3cccc(F)c3)CC2)s1 | 20.6µM | . | . | ? | . | 14.6µM
COCCNC(=O)c1cccc(OC2CCN(Cc3ccccc3C)CC2)c1 | . | . | . | . | . | .
NS(=O)(=O)c1cc(C(=O)OCC(=O)Nc2ccc(Cl)cc2[N+](=O)[O-])ccc1Cl | . | . | . | . | . | .
O=C(Nc1nc2c(s1)CCCC2)c1cc(-c2ccncc2)nc2ccccc12 | ? | . | . | ? | . | 16µM
COc1ccccc1N1CCN(C(=O)CSc2nnc3c4ccccc4n(CC(=O)O)c3n2)CC1 | . | . | . | . | . | .
N#Cc1nc(COc2ccc(-c3ccccc3)cc2)oc1NCCCN1CCOCC1 | 23µM | ? | ? | . | ? | 23µM
